Screening data from PubChem.
TGFb SMAD3 inh = blocks TGF-b signaling | Potency, µM (doses to about 46.1 µM), without a hit: top-dose activity, negative = inhibition, actives largely listed as inhibitors | HepG2 CAGA-GFP TGF-b/SMAD3 reporter, GFP fluorescence, 18 h; TGF-beta stimulated, 500 pg/mL final | AID 588855 | actives 1.2% (n = 410,000); also: potency is read from the fitted curve at half-maximal effect; % is scaled to controls: 0 for no effect and ±100 for the full control effect; nearly all actives have a fitted effect of over 65% in size
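Inhibition was scored as loss of TGF-beta-induced (500 pg/mL final, 18 hours, 37 degrees C) GFP in HEPG2 cells carrying a CAGA-GFP reporter, in DMEM with 1% FBS. Well GFP was summed per cell; Activity was normalised to unstimulated and stimulated DMSO wells, then concentration-response fitting.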
TDP1 cell noCPT = qHTS for Inhibitors of human tyrosyl-DNA phosphodiesterase 1 (TDP1): qHTS in cells in absence of CPT. DT40 Tdp1-/- hTDP1 cells, no CPT, ATP luminescence, 48 h. Potency, µM (top dose mostly 46.2 µM), for the others: top-dose activity change, negative = growth inhibition, hits mostly inhibitors. actives 15% (n = 420,000); also: potency is read from the fitted curve at half-maximal effect; % is scaled to controls: 0 for no effect and ±100 for the full control effect; nearly all actives have a fitted effect of over 55% in size
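No-CPT arm: Tdp1-/-;hTDP1 DT40 cells (400/well) plus compounds, incubated ≥48 hr at 37 °C. Readout CellTiter-Glo luminescence.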
IL1B secr inh = blocks inflammasome-driven IL-1 beta release; actives 4.7% (n = 360,000); THP-1 LPS/ATP IL-1B secretion, AlphaLISA, 16 h; stronger effect = lower value; activity change, % at 57.5 µM; in the data active = activity change below about -50%; inconclusive = mostly about -30% to -49%; also: % is scaled to controls: 0 for no effect and ±100 for the full control effect
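THP-1 cells pretreated 1 hr with compounds (up to 57.5 uM final), then stimulated with LPS (250 ng/mL final) plus ATP (1.25 mM final); secreted IL-1B measured by AlphaLISA after 16 hr, decreased signal indicating inhibition.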
DT40 TDP1 CPT = DT40-hTDP1 cell growth loss with CPT; chicken DT40 Tdp1-/-;hTDP1 cells + 20 nM CPT, ATP luminescence, 48 h; Potency, µM (doses to about 46.2 µM), without a hit: top-dose activity change, negative = growth inhibition, most hits filed as inhibitors; actives 12% (n = 420,000); AID 686979; also: potency is read from the fitted curve at half-maximal effect; % is scaled to controls: 0 for no effect and ±100 for the full control effect; nearly all actives have a fitted effect of over 55% in size
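Chicken DT40 Tdp1-/- cells complemented with human TDP1, 400 cells/well, exposed to compounds plus 20 nM camptothecin for at least 48 h at 37 C; viability read as ATP content by CellTiter-Glo luminescence.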
HepG2 viability = HepG2 cytotoxicity, counter-screen for TGF-b inhibitors | HepG2 CAGA-GFP viability, ATP luminescence, 18 h | Potency, µM (highest dose often 46.1 µM), for the others: top-dose activity change, negative = cytotoxicity, hits mostly cytotoxic | actives 0.76% (n = 410,000); also: potency is read from the fitted curve at half-maximal effect
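CellTiter-Glo luminescence gave cytotoxicity after 18 hours at 37 degrees C. The cells were HepG2 CAGA-GFP in 1% FBS DMEM, stimulated with 500 pg/mL TGF-beta after compound addition. %Activity was normalised to no-cell wells (complete cell-killing) and DMSO (no toxicity), and curves were fitted and classified.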
S-ASM inh = human S-ASM enzyme inhibition; P17405; actives 0.006% (n = 340,000); placental ASM, HMU-PC fluorogenic substrate, 60 min; Potency, µM (doses to about 57.5 µM), for the others: at the highest dose activity change, negative = inhibition, actives largely listed as inhibitors; also: potency is read from the fitted curve at half-maximal effect
Target sequence (P17405 47-631 limits assumed): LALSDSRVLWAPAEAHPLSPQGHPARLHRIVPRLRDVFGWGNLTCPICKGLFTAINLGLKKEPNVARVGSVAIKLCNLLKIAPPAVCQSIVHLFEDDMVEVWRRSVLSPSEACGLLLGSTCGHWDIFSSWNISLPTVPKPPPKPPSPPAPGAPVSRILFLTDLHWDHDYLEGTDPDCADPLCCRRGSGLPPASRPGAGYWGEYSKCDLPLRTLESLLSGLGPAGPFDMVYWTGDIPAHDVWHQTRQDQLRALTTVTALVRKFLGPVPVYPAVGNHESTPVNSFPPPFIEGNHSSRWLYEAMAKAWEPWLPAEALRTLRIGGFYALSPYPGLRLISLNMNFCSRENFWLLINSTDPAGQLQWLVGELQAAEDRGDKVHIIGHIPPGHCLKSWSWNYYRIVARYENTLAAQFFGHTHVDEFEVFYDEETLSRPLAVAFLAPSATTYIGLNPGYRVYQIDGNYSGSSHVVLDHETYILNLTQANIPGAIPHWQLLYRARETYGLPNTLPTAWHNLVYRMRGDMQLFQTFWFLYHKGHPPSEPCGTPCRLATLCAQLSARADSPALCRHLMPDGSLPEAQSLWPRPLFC
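qHTS format. ASM enzyme prepared from human placenta hydrolyses the fluorogenic substrate HMU-PC0 (9 uM final) over 60 min at 37 °C after a 10 min compound preincubation.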
Numbers without * were called inactive; i = inactive; u = inconclusive; x = no result given; [ ] = another dose, or the depositor's remark. Compounds with a hit are over-represented: about 19% of the library has one in this group of screens. Unless noted, calls follow the shape of the dose curve; as a rule, active = well fitted curve in the direction sought with a large enough effect; inconclusive = small, poorly fitted or top-dose-only effect, or another doubt; inactive = no such curve, though single readings can be large; an effect the other way counts as inactive or inconclusive.

SMILES	TGFb SMAD3 inh	TDP1 cell noCPT	IL1B secr inh	DT40 TDP1 CPT	HepG2 viability	S-ASM inh
O=c1[nH]c2ccccc2c2nc(-c3cccc(S(=O)(=O)N4CCCC4)c3)nn12	3.5%	16.4µM*	-3.8	u	1.4%	-3.2%
c1ccc2c(Nc3ccc4c(c3)OCCO4)c3c(nc2c1)CCCC3	u	16.4µM*	-134.3*	4.61µM*	-30.5%	-2.2%
O=C(OCC(=O)N1CCC(Cc2ccccc2)CC1)c1ccccc1O	0.0%	29.1µM*	-8.3	u	0.6%	-6.8%
Cc1ccc(F)cc1NC(=S)NCCc1ccccc1	u	25.9µM*	-15.3	u	-35.3%	6.6%
O=C1CC(c2ccc(O)c(O)c2)Oc2cc(O)cc(O)c21 (stereo unspecified)	1.3%	u	2.2	-22.9%	2.1%	0.7%
C=C(C(=O)c1ccccc1)C(NC(C)(C)C)c1ccccc1 (stereo unspecified)	u	2.31µM*	-101.5*	2.06µM*	-88.9%	-1.4%
Cc1nc2nc(SCc3ccccc3)[nH]n2c(=O)c1C	22.4%	-28.8%	-1.7	u	-2.1%	-2.2%
O=[N+]([O-])c1cccc(-c2nc3ccccc3s/c2=N/O)c1	-2.3%	u	-81.1*	-14.0%	-36.8%	-13.6%
Clc1ccc(-n2cnc3c(Cl)ncnc32)cc1Cl	5.2%	6.51µM*	u	4.61µM*	1.8%	-3.9%
COCCNC(=O)C(=O)Nc1cc2c3c(c1)CCC(=O)N3CCC2	-6.4%	3.1%	12.2	17.4%	-8.1%	268.7%
Cc1ccccc1NC(=O)Cn1c(O)c(N=NC(=O)c2ccccc2O)c2ccccc21	7.2%	5.8µM*	0.0	u	13.0%	-1.0%
Cc1cc(SCC(=O)OCC(=O)N(C)c2ccccc2)nc2ccccc12	-24.8%	-16.6%	7.2	-14.2%	4.8%	-0.1%
CCC(C(=O)Nc1cc(-c2cn3cccnc3n2)ccc1C)c1ccccc1 (stereo unspecified)	-13.6%	-24.7%	x	-30.0%	-17.2%	x
CC(C)(C)n1nnnc1C(c1ccnc2ccccc12)N1CCN(C/C=C/c2ccccc2)CC1 (stereo unspecified)	u	16.4µM*	11.2	16.4µM*	-22.8%	x
O=C(N/N=C/c1cc([N+](=O)[O-])ccc1O)C1CC1	-1.8%	18.4µM*	72.3	u	-38.0%	1.0%
Cc1ccc2c(c1)C(=C(C#N)C#N)C(=O)N2CCN1CCOCC1	-11.0%	u	13.0	16.4µM*	-17.7%	4.5%
O=C(CC(c1ccccc1)c1ccccc1)Nc1ccncc1	u	u	-6.9	u	-19.1%	-1.0%
COc1ccc(Cn2c(=O)n(-c3ccc(C)cc3)c(=O)c3c2c2cc(C)ccc2n3C)cc1	-1.9%	-14.2%	x	-18.4%	-47.0%	x
CN(C)/[N+]([O-])=N/Oc1cc(ON=[N+]([O-])N2CCN(c3ncccn3)CC2)c([N+](=O)[O-])cc1[N+](=O)[O-]	u	x	x	x	-9.8%	x
COc1ccc(-c2nn(C)c3sc(C(=O)N4CCN(c5ccccc5F)CC4)cc23)cc1OC	12.3%	u	x	u	-15.2%	x
COCCCNC(=O)CCn1c(=O)c2ccccc2n(CC(=O)Nc2cc(Cl)ccc2OC)c1=O	0.0%	-27.1%	x	-10.0%	-36.9%	x
CS(=O)(=O)N1CCC2(CCCN(Cc3ccccc3)C2)CC1	x	-8.7%	x	6.6%	x	x
Cc1ccc(-c2nn3c(C)nnc3c3ccccc23)cc1S(=O)(=O)NCc1ccco1	11.8%	u	u	14.6µM*	-33.2%	-6.7%
O=C(Nc1ccc2ccccc2c1)c1ccccc1Cl	-23.4%	u	-26.5	u	-27.2%	x
CN(C)CCCN(C(=O)COc1ccc(Cl)cc1)c1nc2cc3c(cc2s1)OCO3	u	13µM*	-99.8*	8.2µM*	-87.7%	-12.8%
SMILES	TGFb SMAD3 inh	TDP1 cell noCPT	IL1B secr inh	DT40 TDP1 CPT	HepG2 viability	S-ASM inh
CCOC(=O)c1c(-c2ccccc2)csc1NC(=O)c1ccc(S(=O)(=O)N2CC(C)OC(C)C2)cc1 (stereo unspecified)	-15.6%	u	16.9	-14.8%	6.5%	3.3%
CCOC(=O)c1c(NC(=O)c2ccoc2C)sc(C)c1C	14.1%	20.6µM*	0.1	-8.6%	-4.7%	-2.0%
O=C(NCCN1CCOCC1)c1ccc2c(c1)N(Cc1ccccc1F)C(=O)c1ccccc1S2	-15.1%	-29.0%	-30.0	20.6µM*	-19.5%	-2.5%
Cc1ccc(S(=O)(=O)N2CCN(c3nc(-n4cncn4)nc4ccccc34)CC2)cc1	x	u	x	4.7%	x	x
CCCOc1ccccc1NC(=O)/C=C/c1ccc(OC)c(S(=O)(=O)N2CCOCC2)c1	-13.4%	16.4µM*	-22.7	u	-12.5%	x
O=S(=O)(c1ccccc1)N1CCN=C1SCc1ccccc1Cl	-17.4%	u	20.2	u	0.6%	-6.7%
O=C(Nc1ccc(CN2CCOCC2)cc1)c1ccc(Cl)cc1Cl	u	-11.0%	0.0	-26.3%	-72.1%	-0.7%
Cc1ccc(-n2nc3c(=O)n(CCCC(=O)NCCc4ccccc4C)nc(C)c3c2C)cc1	-24.2%	11.6µM*	u	u	0.9%	-0.8%
CN=c1scc(-c2cccs2)n1/N=C/c1ccccc1O	u	23.1µM*	-3.2	u	-71.9%	6.4%
